# Assay results as given in PubChem BioAssay AID1224854 (National Center for Advancing Translational Sciences (NCATS), 2016).
# Inconclusive results are not listed. The source made the active and inactive calls. The call rests on the fitted dose curve; in most records, active means well fitted activation curve with a large enough effect; inconclusive means small, poorly fitted or top-dose-only effect; inactive means flat fitted curve, though single readings scatter.
# Test: Cell viability assay for measurement of the protective activity of small molecules against cell death caused by Zika virus infection in human astrocytoma cells
# Settings: SNB-19 Zika virus cytoprotection, ATP luminescence, 72 h; series mostly up to 46.1 µM; protection from virus-induced cell death: at the top concentration
# Text: National Center for Advancing Translational Sciences [NCATS] Johns Hopkins University School of Medicine Florida State University Assay Overview: Zika virus infection causes cell death in certain cell types including human neural progenitor cells (hNPCs), astrocytes, and astrocytoma cell line (SNB-19). This cell viability assay measures the ATP content (level) in human astrocytoma cells (SNB-19) using a luminescence readout that is proportional to viable cell numbers. Decrease in the luminescence signal after Zika virus infection indicates the cell death caused by Zika virus. Small molecule inhibitors […] the decreased luminescence signal after Zika virus infection, indicating the protective effect of that small molecule on the cell death caused by Zika virus infection. This observed protective effect of small molecules against Zika virus induced cell death may result from inhibition of virus replication or cellular response to the virus infection.
# Assay Protocol Summary: The medium for SNB-19 cells is composed of RPMI 1640 (ATCC, Cat.# 30-2001), 10% fetal bovine serum (FBS) (GE healthcare Life Sciences, Cat.# SH30071.03), and 1% Pen/Strep (Gibco, Cat.# 15140-122). The ATP content assay kit (PerkinElmer, Cat.# 6016731) was used to determine cell viability. The reagent was reconstituted and prepared as described by the manufacturer. Cells were seeded in 384- or 1536-well assay plates and cultured at 37 C with 5% CO2 for 16 to 20 hours. The typical cell seeding density in the 1536-well plate assay is 250 cells/well in 3ul medium for SNB-19 cells in tissue culture treated plates. Compounds were added to cells and incubated for one hour before addition of ZIKV solution to cells (2 FFU/cell). After incubation at 37 C with 5% CO2 for 72 hours, the reagent mixture of the ATP content assay kit was added to each well, followed by incubation at room temperature for 10 minutes. The luminescence intensity of the assay plates was measured using a ViewLux plate reader (PerkinElmer). […] The percentage inhibitions of the decreased cell viability by small molecule inhibitors were then calculated.
SMILES,protection from virus-induced cell death,Potency
O=C(O)c1ccccc1NCCc1ccccc1,7.39% (inactive),–
CN(C)c1ccc(C(=C2C=CC(=[N+](C)C)C=C2)c2ccccc2)cc1,-19.4% (inactive),–
O=c1[nH]nc(Sc2ncc([N+](=O)[O-])s2)n1-c1ccc2c(c1)OCCO2,–,6.15 µM (active)
CNC1[C@H](O)C(O[C@@H]2C(O)C(O[C@H]3O[C@H]([C@@H](C)NC)CC[C@H]3N)[C@@H](N)C[C@H]2N)OC[C@]1(C)O (stereo not given in full),4.71% (inactive),–
CC1(C)OC2=C(C(=O)c3ccccc3C2=O)[C@H](NCc2ccccc2)[C@H]1O,-22.5% [at 88.3 µM] (inactive),–
CCCCCCCC/C=C/C(=O)O,-6.5% (inactive),–
COCCn1c2c([n+](Cc3cnccn3)c1C)C(=O)c1ccccc1C2=O,-22.2% (inactive),–
CCCSc1ccc2nc(NC(=O)OC)[nH]c2c1,1.59% (inactive),–
O=C(Nc1ccc([N+](=O)[O-])cc1Cl)c1cc(Cl)ccc1O,–,1.55 µM (active)
O=C1C(Cl)=C(NCCN2CCOCC2)C(=O)c2ncccc21,-21% (inactive),–
CO[C@H]1C(=O)[C@]2(C)[C@@H](OC)C[C@H]3OC[C@@]3(OC(C)=O)[C@H]2[C@H](OC(=O)c2ccccc2)[C@]2(O)C[C@H](OC(=O)[C@H](O)[C@@H](NC(=O)OC(C)(C)C)c3ccccc3)C(C)=C1C2(C)C,-12.5% (inactive),–
N[C@H](CSC(c1ccccc1)(c1ccccc1)c1ccccc1)C(=O)O,4.41% (inactive),–
Clc1ccccc1-c1nc(-c2ccncc2)no1,-3.86% (inactive),–
Cc1c(C(=O)O)c(O)cc2c1C(=O)c1c(O)c([C@@H]3O[C@H](CO)[C@@H](O)[C@H](O)[C@H]3O)c(O)c(O)c1C2=O,-5.16% (inactive),–
CCC(C)SSc1ncc[nH]1 (stereo not given),–,24.5 µM (active)
O=C(CS)Nc1ccccc1,-2.47% (inactive),–
Cc1oncc1C(=O)Nc1ccc(C(F)(F)F)cc1,-6.36% (inactive),–
O=C(Oc1ccccc1)c1cccc(C(=O)Oc2ccccc2)c1,3.11% [at 96.3 µM] (inactive),–
C=C1C(=O)[C@@]23C(CC[C@@H]1[C@H]2O)[C@@]12CO[C@]3(O)[C@@H](O)[C@@H]1C(C)(C)CC[C@@H]2O (stereo not given in full),-16.5% (inactive),–
Nc1c(S(=O)(=O)O)cc(Nc2ccc(Nc3nc(Cl)nc(Nc4ccc(S(=O)(=O)O)cc4)n3)c(S(=O)(=O)O)c2)c2c1C(=O)c1ccccc1C2=O,-1.96% (inactive),–

SMILES,protection from virus-induced cell death,Potency
OCc1ccc(-c2ccc(-c3ccc(CO)s3)o2)s1,4.23% (inactive),–
O=c1c(-c2ccc(O)cc2)coc2cc(O)ccc12,-12.4% (inactive),–
COc1ccc(/C=C/C(=O)Nc2ccccc2C(=O)O)cc1OC,-8.74% (inactive),–
C[C@H](NC(=O)C(=O)Nc1ccccc1C(C)(C)C)C(=O)N[C@@H](CC(=O)O)C(=O)COc1c(F)c(F)cc(F)c1F,–,0.489 µM (active)
CCN1/C(=C/C=C/c2sc3ccccc3[n+]2CC)Sc2ccccc21,10.8% [at 23.8 µM] (inactive),–
CCOCCOC(=O)/C=C/c1ccc(OC)cc1,0.0435% (inactive),–
CN(C)c1ccc2cc(C(=O)N[C@@H](CCCN=C(N)CCl)C(=O)NCc3ccccc3)ccc2c1,–,4.35 µM (active)
Cc1cccc(C#Cc2ccccc2)n1,-5.24% (inactive),–
CC=CC[C@@H](C)C(=O)[C@H]1C(=O)N[C@@H](C(C)C)C(=O)N(C)CC(=O)N(C)[C@@H](CC(C)C)C(=O)N[C@@H](C(C)C)C(=O)N(C)[C@@H](CC(C)C)C(=O)N[C@@H](C)C(=O)N[C@H](C)C(=O)N(C)[C@@H](CC(C)C)C(=O)N(C)[C@@H](CC(C)C)C(=O)N(C)[C@@H](C(C)C)C(=O)N1C,-7.94% (inactive),–
Cc1nc(N)sc1-c1ccnc(Nc2ccc(N3CCOCC3)cc2)n1,22% (inactive),–
CS(=O)(=O)c1ccc(-c2cn3ccccc3n2)cc1,-14.4% (inactive),–
CCOC1OC(=O)C[C@H]1NC(=O)[C@@H]1CCCN1C(=O)[C@@H](NC(=O)c1ccc(N)c(Cl)c1)C(C)(C)C (stereo not given in full),0.201% (inactive),–
O=C(O)[C@@H](c1ccc(OCc2ccc3ccccc3n2)cc1)C1CCCC1,-6.29% (inactive),–
NC(=O)c1cccc2[nH]c(-c3ccc([C@H]4CCCN4)cc3F)nc12,-12.1% (inactive),–
Nc1ccc(O)c(C(=O)O)c1,-6.75% (inactive),–
CN1CCN(c2cc3c(nn2)Oc2ccccc2N3C)CC1,-0.644% [at 23.8 µM] (inactive),–
CC(=O)Oc1cccc2c1C(=O)c1c(OC(C)=O)cc(C(=O)O)cc1C2=O,6.53% (inactive),–
O=C(O)c1ccccc1Nc1cccc(C(F)(F)F)c1,-13.1% (inactive),–
CC(=O)Oc1ccccc1C(=O)Nc1ncc([N+](=O)[O-])s1,–,31.6 µM (active)
COc1cccc2c1C(=O)c1c(O)c3c(c(O)c1C2=O)C[C@@](O)(C(=O)CO)C[C@@H]3O[C@H]1C[C@H](N)[C@H](O[C@@H]2CCCCO2)[C@H](C)O1,-20.3% (inactive),–
